Screening results (PubChem)
BAZ2B inh = qHTS Assay for Inhibitors of BAZ2B. 360,000 compounds, 4.4% hits. Potency, µM (top dose mostly 114 µM), without a hit: at the highest dose activity change, negative = inhibition, actives largely listed as inhibitors. AlphaScreen BAZ2B-H3K14Ac peptide displacement; further: potency means the concentration at half of the fitted maximal effect; on the % scale 0 is the no-effect control and ±100 the full control effect; nearly all actives have a fitted effect of over 60% in size
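BAZ2B (50 nM) with biotin-H3(5-23)K14Ac peptide (50 nM) in PBS pH 7.4, 0.01% Tween-20, preformed 30 min, then compound 30 min at room temperature; top concentration 110uM. AlphaScreen streptavidin donor/nickel chelate acceptor beads (10 ug/mL final), 20 min dark, signal read.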
CtBP-E1A blk = qHTS Assay for Inhibitors of the CtBP/E1A Interaction | CtBP / adenovirus E1A interaction (AlphaScreen) | AlphaScreen GST-E1A/His-CtBP binding, 1536-well; active compounds read low | activity change, % (no concentration beside the values) | 340,000 compounds, 0.49% hits; in the data active means activity change below about -65%; inconclusive means mostly about -30% to -63%; further: on the % scale 0 is the no-effect control and ±100 the full control effect
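Steps: dispense buffer (Tris pH 8.0, NaCl 300 mM, TCEP 1 mM, BSA, Tween 20); add 5X protein mix (GST-E1A, His-CtBP, 125 nM each); pin 23 nL compound; 2 h at 37 °C, dark; add 5X beads (50 ug/mL); 1 h; read.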
G9a block = qHTS Assay for Inhibitors of Histone Lysine Methyltransferase G9a; Histone-lysine N-methyltransferase EHMT2 (Homo sapiens), Q96KQ7; G9a H3K9 monomethylation, AlphaScreen, 2 h; Potency, µM (top dose mostly 102 µM), without a hit: at the top dose activity, negative = inhibition, hits mostly inhibitors; 350,000 compounds, 8.8% hits; AID 504332, 2011; further: potency means the concentration at half of the fitted maximal effect; on the % scale 0 is the no-effect control and ±100 the full control effect; nearly all actives have a fitted effect of over 75% in size
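Signal arises when biotinylated H3K9 peptide, once monomethylated, bridges streptavidin donor and antibody-captured acceptor beads. Enzyme at 20 nM was preincubated 15 min with test compounds; peptide 500 nM and SAM 20 uM then reacted for 2 h.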
HP1b binding inh = HTS for Inhibitors of HP1-beta Chromodomain Interactions with Methylated Histone Tails | AID 540317, 2011 | 390,000 compounds, 0.56% hits | Potency, µM (series often up to 114 µM), for the others: at the top dose activity change, negative = inhibition, usual class: inhibitors | AlphaScreen HP1-beta / biotin-H3K9me3 peptide binding; further: potency means the concentration at half of the fitted maximal effect; nearly all actives have a fitted effect of over 70% in size
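Compound inhibition of the preformed complex between 50 nM HP1-beta and 50 nM biotinylated H3K9me3 peptide was read by AlphaScreen. Buffer was PBS pH 7.4 with 0.01% Tween-20. Incubations ran 30 min at room temperature, with 10 ug/mL donor/acceptor beads.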
Six1-Eya2 inh = qHTS Assay for Inhibitors of the Six1/Eya2 Interaction. AlphaScreen GST-Six1/His-Eya2 binding, biochemical; active compounds read low. activity change, % (test concentration not listed). 360,000 compounds, 0.56% hits; in the data active means activity change below about -65%; inconclusive means mostly about -30% to -63%; further: on the % scale 0 is the no-effect control and ±100 the full control effect
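AlphaScreen luminescence read after one hour at 37 °C in darkness. Pin-transferred compounds met GST-Six1 and His-Eya2 protein (5X stock 250 nM/500 nM) plus glutathione donor and Ni-chelate acceptor beads (5X, 50 ug/mL).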
JMJD2A Tudor = qHTS Assay for Inhibitors of JMJD2A-Tudor Domain; Lysine-specific demethylase 4A (Homo sapiens), O75164; Potency, µM (series often up to 114 µM), for the others: top-dose activity change, negative = inhibition, actives largely listed as inhibitors; AID 504339, 2011; 390,000 compounds, 4.4% hits; AlphaScreen JMJD2A-Tudor / H3K4me3 peptide binding; further: potency means the concentration at half of the fitted maximal effect; on the % scale 0 is the no-effect control and ±100 the full control effect; nearly all actives have a fitted effect of over 50% in size
Numbers without * were called inactive; ? = inconclusive; / = not tested or not shown; [ ] = remark or other dose. An excerpt weighted towards active compounds, which were near 10% of everything screened. Unless noted, the call rests on the fitted dose curve; in most records, active means well fitted inhibition curve with a large enough effect; inconclusive means small, poorly fitted or top-dose-only effect; inactive means no such curve, though single readings can be large or run the other way.

SMILES	BAZ2B inh	CtBP-E1A blk	G9a block	HP1b binding inh	Six1-Eya2 inh	JMJD2A Tudor
Cc1cccc(C)c1NC(=O)Nc1nnc([C@@H]2C[C@H](O)[C@@H](CO)O2)s1	/	6	/	/	9	/
COc1cc(C(=O)NC(=S)NNC(=O)[C@H]2C[C@@H]2c2ccccc2)cc(OC)c1OC	-1%	-4	40µM*	15%	-3	-24%
COc1ccc(-c2c3c(=O)n(C)c(=O)n(C)c3cn2-c2ccc(O)cc2)cc1	79µM*	-16	-5%[12.7 µM]	?	-2	-32%
Nc1nc(-c2cccs2)c(NC(=O)c2ccccc2)s1	?	8	7.9µM*	-34%	-6	?
O=C(CCC1CCCN(C(=O)c2ccc3[nH]ccc3c2)C1)N1CCN(c2ccccn2)CC1 (configuration not stated)	2%	-4	8%	32%	3	-11%
CCOc1ccc(Cl)cc1S(=O)(=O)N1CCN(c2ccc(C)c(C)c2)CC1	-34%	0	-42%[59 µM]	-5%	-11	?
CCc1ccc(/C=C/C(=O)c2cc(Br)ccc(=O)c2O)cc1	45µM*	9	?	?	-5	79µM*
COc1ccc(N2CCN(CCCNC(=O)c3ccc4nc(CCc5ccccc5)oc4c3)CC2)cc1	32µM*	/	?	-16%[57 µM]	/	22µM*
COC(=O)CCCC1=CC2=C(c3ccccc3)C(=O)C(C)(OC(=O)C3CCCC3)C(=O)C2=CN1Cc1ccc(OC)cc1 (configuration not stated)	?	?	?	?	?	50µM*
Cn1c(CN2CCCCC2)c(C#N)c2ccccc21	6%	0	28µM*	31%	2	7%
COc1ccc(NC2CCCN(C(=O)CCN3CCOCC3)C2)cc1 (configuration not stated)	10%	/	?	20%	-3	-12%
COc1ccccc1C(=O)NNC(=S)NC(=O)c1cc(OC)c(OC)c(OC)c1	-4%	-15	13µM*	32%	-2	-30%
CC(/C=C1\SC(=S)N(CC(=O)N2CCN(c3ccccc3)CC2)C1=O)=C\c1ccccc1	-37%	-10	-11%[59 µM]	14%	-13	-6%
CN(C)CCCN(C(=O)CCSc1ccccc1)c1nc2cc3c(cc2s1)OCO3	?	-21	?	1%	-8	-28%
O=C1CN(c2nc3ccccc3n3cnnc23)CC(=O)N1CCc1ccccc1	-4%	3	79µM*	31%	-3	-10%
O=C(O)c1cc(N/N=C/c2ccc(OCc3ccccc3)cc2)ccc1Cl	?	4	22µM*	17%	1	-20%
Cc1nn(-c2ccccc2)c2nc(C3CC3)cc(C(=O)Nc3ccc(F)cc3)c12	10%[57.1 µM]	/	5%[59 µM]	32%	/	-5%
Clc1nccnc1N/N=C/c1ccc(Br)cc1	?	-9	-31%	2%	-6	-20%
COc1ccc(C2/C(=C(/O)c3ccc4c(c3)CC(C)O4)C(=O)C(=O)N2CCCN2CCOCC2)cc1OC (configuration not stated)	-14%	10	?	36%	0	-5%
O=C(CCN1C(=O)/C(=C/c2ccc3c(c2)OCO3)SC1=S)Nc1ccc(C(=O)O)cc1	35µM*	-13	21%[2.33 µM]	?	-14	45µM*
CN1CCCN(C(=O)c2cccc(Cl)c2)CC1	-29%	20	-5%	28%	3	12%
CCCN(CCC)C(=O)CC(c1ccccc1)c1ccco1 (configuration not stated)	-26%	0	/	33%	-17	-6%
COc1ccc(NC(=S)NNC(=O)C2CC2c2ccc(C)cc2)cc1 (configuration not stated)	-4%	-3	45µM*	23%	-5	8%[57.1 µM]
Cn1cccc1C(=O)N1CCC2(CCCN(C(=O)Nc3ccccc3)C2)CC1	/	/	-2%[12.7 µM]	/	/	/
O=C(O)/C=C/C(=O)Nc1ccc(Oc2ccccc2)cc1	-23%	0	/	24%	1	-12%
SMILES	BAZ2B inh	CtBP-E1A blk	G9a block	HP1b binding inh	Six1-Eya2 inh	JMJD2A Tudor
CCOC(=O)N1CCN(CCC(=O)Nc2ccc(OC)cc2OC)CC1	5%	4	13%[59 µM]	-2%	5	-19%
CCN1CCN(CCOc2cccc(Cl)c2Cl)CC1	18µM*	/	/	?	5	4µM*
O=c1[nH]c(C2CCN(S(=O)(=O)c3ccccc3)CC2)nc2c1nnn2Cc1ccccc1	-9%	-29	?	1%	-9	50µM*
Cc1ccc(C(=O)OCC(=O)Nc2sc3c(c2C#N)CCCC3)cc1NC(=O)c1ccco1	-30%	-15	22µM*	-2%	-5	-28%
CCOCc1nnc(NC(=O)c2ccc(OC)cc2)s1	11%	-4	10%[59 µM]	30%	4	-1%
Cc1ccc(-c2c[n+](CC(=O)c3ccc(Br)cc3)c3n2CCCCC3)cc1	?	0	45µM*	22%	-2	-30%
Cc1ccc(NC(=O)c2cnccn2)cc1S(=O)(=O)N1CCCCCC1	/	5	/	21%	-5	-29%
Cc1nc(SCc2ccc(C(=O)O)cc2)c2c(C)c(C)sc2n1	?	-24	-10%	-12%	-12	-9%
CCC1Sc2ccc(S(=O)(=O)CCC(=O)Nc3ccc(C(=O)OC)cc3)cc2NC1=O (configuration not stated)	?	-5	11%[59 µM]	?	-2	20µM*
CCOCCCNC(=O)c1ccc(OC2CCN(C(C)=O)CC2)c(OC)c1	-14%	-18	-3%	39%	8	-12%
COc1cccc(OC)c1C(=O)N1CCN(Cc2ccncc2)CC1	20µM*	-1	?	?	1	8.9µM*
CCOc1ccc(C=NN2CCCCCC2)cc1OCC	/	-13	/	?	-1	40µM*
O=C(CN1CCN(CC(=O)Nc2ccc(-c3ccccc3)cc2)CC1)Nc1ccc(F)cc1	-31%	3	35µM*	-10%	-13	-16%
Cn1c(=O)c2cn3c(c2n(C)c1=O)C(c1ccccc1)CC(c1ccccc1)=N3 (configuration not stated)	?	7	8.9µM*	19%	0	?
CCN(CC)c1ccc(NC(=O)c2cccnc2)c(C)c1	-4%[57.1 µM]	-10	32µM*	12%	0	0%[57.1 µM]
COc1ccc(C(=O)CC(=O)C(=O)Nc2ccccc2)cc1	71µM*	0	-1%	50%	19	-14%
